Data as given in ChEMBL document CHEMBL4513216, “Probing the Open Global Health Chemical Diversity Library for Multistage-Active Starting Points for Next-Generation Antimalarials” (ACS Infect Dis, 2020).
Among all 68,000 compounds or so, about 2,700 (4%) showed an effect of 50% or more. The entries come from a sample that favours strong results as a whole.

These molecules were tested on Plasmodium berghei (assay: Screen against P. berghei liver stage (PbLuc), transformed with Luciferase, at 2uM). Conditions: tested at 2 uM.
Type: functional, HepG2

Row | SMILES | INHIBITION
1 | Cc1cnn(CCC(=O)N2CCCN(c3ccccc3C#N)CC2)c1 | -43.47%
2 | CC(NC(=O)NCc1cccnc1N(C)C)c1ccc(F)cc1 (stereo not drawn) | 59.21%
3 | COc1ccc(C(=O)N2CCCC2c2cnn(C)c2)cn1 (stereo not drawn) | 80.46%
4 | CN1CCc2ncc(CNc3cc(N(C)C)ncn3)n2CC1 | -14.45%
5 | COc1ccccc1S(=O)(=O)N1CCN(C)[C@@H]2CS(=O)(=O)C[C@@H]21 | 40.88%
6 | COc1ccc(CNC(=O)Nc2cccnc2N2CCCC2)cc1O | 24.15%
7 | NS(=O)(=O)Cc1ccc(CNC(=O)NCC2CCOC2)cc1 (stereo not drawn) | -27.91%
8 | Cc1ccc(CCNC(=O)NCc2cccc(OC(F)F)c2)cn1 | -16.71%
9 | CN(C)C[C@H]1C[C@@H]2CN(C(=O)c3ccno3)C[C@@H]2O1 | -30.38%
10 | CN(C)c1ccc(C(CNS(=O)(=O)c2cccs2)N2CCCC2)cc1 (stereo not drawn) | 14.19%
11 | O=C(NCC1CC1)[C@H]1C[C@@H]2CCN(CCc3ccccc3)C[C@H]2O1 | 25.4%
12 | Cc1ccc2[nH]c(=O)cc(C(=O)N[C@@H]3C[C@@H](CO)N(C)C3)c2c1 | 10.75%
13 | O=c1[nH]c2cn(-c3ccc(F)cc3)c(=O)n2n1Cc1cccc(Cl)c1 | 58%
14 | CC(C)(C)CC(=O)NC[C@H]1OC[C@@H](NCc2ccccn2)[C@@H]1O | 16.43%
15 | O=C(CCc1ccsc1)Nc1ccnn1C1CCS(=O)(=O)C1 (stereo not drawn) | -38.89%
16 | COc1ccccc1CN1C[C@@H](F)[C@@H](OCc2nc3cnccc3[nH]2)C1 | 14.89%
17 | Cc1cnn(C2CCCN(C(=O)c3ccc(-n4cnnn4)cc3)C2)c1 (stereo not drawn) | 15.4%
18 | CC(=O)N[C@@H]1CN(C2CCN(c3cccc(C)c3C)CC2)C[C@H]1C(C)C | 29.13%
19 | CNC(=O)CN1CCC(c2nn(C)c(=O)n2-c2ccccc2)CC1 | 16.93%
20 | CCc1ccc(CCC(=O)N2CCOCC2c2ncon2)cc1 (stereo not drawn) | -45.23%
21 | NS(=O)(=O)N1CCc2ccc(NC(=O)Cc3ccc(F)cc3)cc21 | 1.22%
22 | Cc1cc(S(=O)(=O)Nc2cccc(OC(F)F)c2)sc1C(=O)O | 68.61%
23 | Cc1nnc(CN(C)C2CCCN(Cc3noc(C4CC4)n3)C2)o1 (stereo not drawn) | 62.13%
24 | O=C(NCCc1nnc2n1CCC2)NCC1(c2cccc(F)c2)CC1 | -14.15%
25 | CC(C)NC(=O)Cn1cc(OCc2ccc(F)cc2)c(=O)cc1CO | 14.65%
26 | CC(C)n1cnnc1CN(C)Cc1ccoc1 | 33.78%
27 | COCCN1C(=O)CCC12CCC(NCc1cccnc1OC)CC2 (stereo not drawn) | 12.95%
28 | Cc1cncc(C(=O)N2CCC3(CCCN(c4nncs4)C3)C2)c1 (stereo not drawn) | -39.92%
